# Test results reported in paper PMC5540273 (PLoS ONE, 2017).
# System: PIK3CB
# Settings: concentration: 1 μM,replicates: in singlicate; n = 1
# 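Note: KINOMEscan kinase panel screen.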
row,SMILES,%Inh [%]
1,OCCn1cc(-c2cnc3nnn(Cc4ccc5ncccc5c4)c3n2)cn1,0
2,COc1cc2ncn(-c3cc(OCC4CCCCC4)c(C(N)=O)s3)c2cc1OC [GSK204559],0
3,CCn1c(-c2nonc2N)nc2cncc(Br)c21 [SB-738004],21
4,CC(=O)c1c(-c2ccncc2)[nH]c(-c2ccncc2)c1C [GW493036],0
5,CCOC(=O)N1CCC(n2cnc(-c3ccc(F)cc3)c2-c2ccnc(N)n2)CC1 [SB-219952],0
6,O=C(NOCC1CC1)c1cc(Br)c(F)c(F)c1Nc1ccc(I)cc1Cl,0
7,CCn1c(-c2nonc2N)nc2cncc(CNC3CCNCC3)c21.Cl [SB-747651],0
8,Cc1nnc(-c2ccc3occ(-c4ccc(S(C)=O)cc4)c3n2)o1 (stereo not drawn),8
9,CCCC(=O)Nc1n[nH]c2ncccc12 [SB-601436],0
10,O=C(Nc1cccc(Oc2ccc3nccn3n2)c1)Nc1cccc(C(F)(F)F)c1,0
11,C[C@@H]1CCN(C(=O)N2CCCC2)C[C@@H]1N(C)c1ncnc2[nH]ccc12,26
12,c1ccc(Oc2ccc(Nc3ccnc4ccc(-c5ccccn5)cc34)cc2)cc1 [GW407034],27
13,O=c1[nH]cc(-c2ccc(O)cc2)c2sc(-c3ccncc3)cc12 [GSK1033723],13
14,CS(=O)(=O)Nc1ccc(-c2ccnc3[nH]ccc23)cc1 [GSK993273],0
15,Cc1n[nH]c2cc(Nc3ccnc(Nc4cccc(CN5CCOCC5)c4)n3)ccc12 [GW682569],7
